Most compounds without a hit are left out; they make up all but 9.4% or so of the library.
Pf growth 96h – Primary qHTS for delayed death inhibitors of the malarial parasite plastid, 96 hour incubation; P. falciparum luciferase reporter growth, 96 h; Potency, µM (highest dose often 28.7 µM), actives largely listed as inhibitors; 320,000 tested, 6.9% active; AID 504834, 2011
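Plates of compound plus infected erythrocytes (2% hematocrit, 0.05% parasitemia final) incubate 96 hours, 37 C, 5% CO2. Detection reagent added; reduced luminescence from the parasites' luciferase reporter flags inhibition.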
SARS PLP yeast – qHTS of Yeast-based Assay for SARS-CoV PLP; S. cerevisiae expressing SARS-CoV PLpro, growth rescue; Potency, µM (highest dose often 32.9 µM), most hits filed as activators; 330,000 tested, 0.19% active; AID 485353, 2010; calls by dose curve; further: nearly all actives have a fitted effect of over 55% in size
Pf growth 48h – Primary qHTS for delayed death inhibitors of the malarial parasite plastid, 48 hour incubation; Potency, µM (titrated, usually from 28.7 µM), most hits filed as inhibitors; P. falciparum luciferase growth in erythrocytes, 48 h; 310,000 tested, 5.9% active
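Luciferase-expressing P. falciparum in infected erythrocytes (2% hematocrit, 0.1% parasitemia final) in RPMI 1640/0.5% Albumax were exposed to compound for 48 hours at 37 C, 5% CO2; growth read as luminescence.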
AMA1 RON2 block – qHTS for Inhibitors of AMA1-RON; Towards Development of Antimalarial Drug Lead: Primary Screen. Plasmodium falciparum AMA1 (3D7) - RON2 peptide interaction. AlphaScreen AMA1-biotinylated RON2 peptide binding. Potency, µM (doses to about 58.2 µM), hits mostly inhibitors. 360,000 tested, 0.2% active. AID 720542, 2013; further: nearly all actives have a fitted effect of over 45% in size
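AMA1 (3D7) with his tag at 25 nM final met compounds first, then biotinylated RON2 peptide at 25 nM; detection used donor plus acceptor beads, 10 µg/mL apiece, read by AlphaScreen after 30 min at room temperature.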
Large screens that a line does not name were inactive. Unless noted, the call rests on the fitted dose curve; in most records, active means well fitted curve in the direction sought with a large enough effect; inconclusive means small, poorly fitted or top-dose-only effect, or another doubt; inactive means no such curve, though single readings can be large; an effect the other way counts as inactive or inconclusive.

CC(=O)N1CCN(C(=O)C(Cc2ccccc2)NC(=O)c2ccccc2)CC1 (configuration not stated)	none
COc1ccc(OC)c(CNc2ncc(-c3cccc([N+](=O)[O-])c3)n2C)c1	AMA1 RON2 block 14µM
CC(=O)NCCc1c[nH]c2ccccc12	none
O=[N+]([O-])c1ccc(NC2CCN(Cc3ccccc3)CC2)c2ccncc12	Pf growth 96h inconclusive, Pf growth 48h 1.7µM
CCN1CCc2nc(NC(=O)CC(c3ccccc3)c3ccccc3)sc2C1	Pf growth 96h 10.4µM, Pf growth 48h 5.86µM
Cc1ccc(C#CC[N+]2(CC#Cc3ccc(C)cc3)CCCCC2)cc1	Pf growth 96h inconclusive, Pf growth 48h 0.59µM
COC(=O)CN1C(c2cccc(Cl)c2)=Nc2ccc(Cl)cc2C1c1ccccc1 (configuration not stated)	Pf growth 96h 1.65µM, Pf growth 48h 2.33µM
COc1cccc(C2C(=O)N(C3CCCCC3)CC(=O)N2Cc2ccc(F)cc2)c1 (configuration not stated)	Pf growth 96h inconclusive (no result: Pf growth 48h)
O=c1c2ccccc2nc(COc2ccccc2)n1/N=C/c1c[nH]c2ccccc12	none
COCCCNC(=O)CC1C[C@H](C(=O)N2CCCCC2)[C@@]2(C)c3[nH]c4ccccc4c3CCN2C1=O (some centres not stated)	none (no result: Pf growth 96h, Pf growth 48h)
O=C(CNC(=O)c1cccs1)OCc1ccc(Cl)cc1	none
NC(=O)c1ccc(NC(=S)NCc2ccco2)cc1	Pf growth 96h 11.7µM
CCCCCCCCNc1nc(Cl)nc(NCc2ccco2)n1	none
COc1ccc(CCNC(=O)C(=O)NCCC2CCCCN2S(=O)(=O)c2cccs2)cc1 (configuration not stated)	Pf growth 96h 7.38µM, Pf growth 48h inconclusive
CN(C)S(=O)(=O)N1CCN(S(=O)(=O)c2ccc(F)cc2)CC1	none
O=C(Nc1cccc(C(=O)Nc2ccc(Cl)cn2)c1)c1ccccc1	Pf growth 96h inconclusive
O=[N+]([O-])c1ccc(Sc2cccc3cccnc23)c([N+](=O)[O-])c1	none (no result: Pf growth 96h)
O=C(CSc1nc2ccc(N3CCOCC3)cc2c(=O)n1CCc1ccccc1)NCC1CCCO1 (configuration not stated)	Pf growth 96h inconclusive, Pf growth 48h inconclusive
CCC(C)(C)c1ccc(OCCCC[n+]2ccc(C)cc2)c(C(C)(C)CC)c1	Pf growth 96h 3.7µM, Pf growth 48h 1.85µM
Cc1ccc(-n2c(O)c(C=NCCN(C)C)c(=O)[nH]c2=O)cc1	none
COc1ccc(NC(=O)c2sc3nc(N4CCOCC4)c4c(c3c2N)CC(C)(C)OC4)c(OC)c1	Pf growth 96h 1.65µM, Pf growth 48h inconclusive
CC(C)Oc1ccc(C(=O)Nc2cc(S(=O)(=O)N3CCOCC3)ccc2N2CCOCC2)cc1	Pf growth 96h inconclusive, Pf growth 48h 13.1µM
Cc1ccc(N2C(=O)[C@@H]3[C@H](C2=O)C2c4ccccc4C=CN2[C@@H]3C(=O)c2ccco2)cc1 (some centres not stated)	Pf growth 48h inconclusive
COc1cc(NC(=S)NCc2ccco2)cc(OC)c1OC	Pf growth 96h 5.22µM
O=C1C(CCC(O)c2ccc(F)cc2)C(c2ccc(O)cc2)N1c1ccc(F)cc1 (configuration not stated)	none (no result: SARS PLP yeast, AMA1 RON2 block)
CN(C)c1ccc(/C=N/NC(=O)c2ccc(CN3CCOCC3)cc2)cc1Br	Pf growth 96h inconclusive, Pf growth 48h inconclusive
O=C(COC(=O)c1ccco1)Nc1cc(S(=O)(=O)N2CCCCC2)ccc1Cl	none (no result: Pf growth 96h, Pf growth 48h)
O=C(CN1C(=O)c2ccccc2S1(=O)=O)NCc1ccccc1	none
CCOC(=O)CSc1nc(-c2ccccn2)ncc1OC	Pf growth 96h inconclusive
COc1ccc(OC)c(NC(=O)CCN2CCN(Cc3ccccc3)CC2)c1	Pf growth 48h 13µM
Cc1ccccc1/C(N)=N/OC(=O)N1c2ccccc2Sc2ccccc21	Pf growth 96h 10µM, Pf growth 48h inconclusive
CC1=NN(/C(=N\c2nnc(C)s2)Nc2ccc(C(C)(C)C)cc2)[C@H](c2ccc(C)cc2)S1	Pf growth 96h 6.6µM, Pf growth 48h 4.1µM
S=C(Nc1ccc(Oc2ccc(NC(=S)NC3CCCCC3)cc2)cc1)NC1CCCCC1	SARS PLP yeast 11µM, Pf growth 48h inconclusive
Cc1ccc(S(=O)(=O)NC(C)C(=O)OCC(=O)Nc2sccc2C(N)=O)cc1 (configuration not stated)	none (no result: Pf growth 96h, SARS PLP yeast, Pf growth 48h)
Cc1ccc(N=Cc2c(C)[nH]n(-c3ccccc3)c2=O)nc1	none
COc1cccc(N2CCN(Cc3ccc(Cl)cc3)CC2)c1	none (no result: Pf growth 96h)
CC(C)CN=C(NS(=O)(=O)c1ccccc1)C(Cl)(Cl)Cl	Pf growth 96h 10.4µM, Pf growth 48h 2.62µM
CC(=O)N1CCC(O)(c2cccc(C(F)(F)F)c2)CC1	none
Cc1ccc(C(=O)/C=C/c2cn(CN3CCN(C)CC3)c3ccccc23)cc1	none (no result: Pf growth 96h)
O=C(O)c1cc(Cl)ccc1-c1ccc(/C=C/c2cc(C(F)(F)F)[nH]c(=O)n2)o1	Pf growth 96h 9.3µM
COc1ccc(/C=N/NC2=NS(=O)(=O)c3ccccc32)cc1	Pf growth 96h inconclusive, Pf growth 48h inconclusive
CCNC(=S)Nc1ccc(Cl)cc1	none
Cc1ccc(NC(=O)/C=C/c2cccc(C(F)(F)F)c2)cc1	none
CCOc1ccc(Cn2nnc(-c3ccc(S(C)(=O)=O)cc3)n2)cc1OCC	Pf growth 96h 0.928µM, Pf growth 48h inconclusive
Cc1ccc2nc(NC(=O)c3ccc(NS(=O)(=O)c4cccs4)cc3)sc2c1	Pf growth 96h 0.47µM, Pf growth 48h inconclusive
O=C(COc1ccccc1Br)Nc1ccc(S(=O)(=O)N2CCCC2)cc1	Pf growth 96h inconclusive, Pf growth 48h 5.9µM
C[C@@H]1CN(c2c(F)c(F)c3c(=O)c(C(=O)O)cn(C4CC4)c3c2F)C[C@H](C)N1	Pf growth 96h inconclusive, Pf growth 48h inconclusive
O=C(NCCc1c[nH]c2ccccc12)/C(=C/c1ccco1)NC(=O)c1ccco1	Pf growth 96h 0.29µM
COc1cnc(-c2ccccn2)nc1Sc1ccc(F)cc1	Pf growth 96h 1.7µM, Pf growth 48h 4.7µM
Cc1ccc(CNC(=O)COC(=O)[C@@H]2CC(O)CN2S(=O)(=O)c2ccc3c(c2)OCCO3)cc1 (some centres not stated)	none
O=C(c1cccc(S(=O)(=O)N2CCOCC2)c1)N1CCN(c2ncccn2)CC1	none (no result: Pf growth 96h, SARS PLP yeast, Pf growth 48h)
COc1ccc(NC2=CC(=O)CC(c3ccccc3)C2)c(OC)c1 (configuration not stated)	Pf growth 96h inconclusive, Pf growth 48h inconclusive
COc1cc2c(cc1OC)[C@H](C)N(C(=O)CSc1nc(O)c(C(C)C)c(=O)[nH]1)CC2	Pf growth 96h inconclusive, Pf growth 48h inconclusive
COc1ccc(C(CC(=O)O)NC(=O)OC(C)(C)C)cc1 (configuration not stated)	none
CC(c1ccccc1)N1C(=O)CC(Sc2ncccc2C(=O)O)C1=O (configuration not stated)	Pf growth 96h 2.08µM
COC(=O)Nc1ccc(S(=O)(=O)N2CCCC(C(=O)N3CCN(C)CC3)C2)cc1 (configuration not stated)	none
O=C1C=C(c2cccc(O)c2)C[C@@H](c2ccc(F)cc2)C1	Pf growth 96h inconclusive, Pf growth 48h inconclusive
O=C(CNc1cccc(C(F)(F)F)c1)Nc1cccc(S(=O)(=O)N2CCCC2)c1	Pf growth 96h inconclusive, Pf growth 48h inconclusive
